Among the data in PubChem BioAssay are composite z-score and z-score values, retold here.

Assay [1] in a line: small molecules captured by biotinylated probe aFSTL3 – biochemical, small-molecule microarray, fluorescence 635/667, stem cell growth factor project, primary screen (AID 1064).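 Further: measures binding of the biotinylated anti-FSTL3 antibody to printed compounds.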 The settings on record: higher = more signal.
Assay [2] is described as follows: binders from COS7 lysate, DM2A8 probe, primary screen, torsin A project, cell lysate, small-molecule microarray, fluorescence 635/667 (AID 1065). The settings on record: higher = more signal, COS7 lysate expressing mutant human TOR1A.
Assay [3] can be described thus: small molecules captured by biotinylated probe aFGF2 – biochemical, small-molecule microarray, fluorescence 635/667, stem cell growth factor project, primary screen (AID 1067).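 Further: measures binding of biotinylated aFGF2 protein to printed compounds on slides; z-score merges feature fluorescence and signal-to-noise across triplicate slides.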 The settings on record: higher = more signal.
A short description of assay [4]: small molecules captured by biotinylated probe aFGF10 – biochemical, small-molecule microarray, fluorescence 635/667, stem cell growth factor project, primary screen (AID 1071).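 Further: score merges 667 nm spot intensity and signal to noise from triplicate slides.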 The settings on record: higher = more signal.
Assay [5] deals with Neurogenic locus notch homolog protein 2 (Homo sapiens) (UniProt Q04721). As to the kind of experiment: small molecules binding Notch2 protein – biochemical, small-molecule microarray, 635 nm fluorescence, stem cell growth factors, primary screen (AID 1073). The settings on record: higher = more signal.
For assay [6], the target named is Pro-neuregulin-1, membrane-bound isoform (Homo sapiens) (UniProt Q02297). As to the kind of experiment: small molecules binding neuregulin-1 protein – biochemical, small-molecule microarray, fluorescence 635/667, psychiatric disease protein project, primary screen (AID 1075).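 Further: score combines 667 nm spot fluorescence with signal to noise.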 The settings on record: NRG1 binding, 635 nm fluorescence, higher = more signal.
Assay [7] relates to Neuregulin-1 EGF-like domain. As to the kind of experiment: small molecules binding NRG1 EGF domain – biochemical, small-molecule microarray, 635 nm fluorescence, primary screen (AID 1081).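 Further: binding of the protein to compounds printed on small-molecule microarray slides.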 The settings on record: higher = more signal.
Assay [8] in a line: FRG1 expression reporter modulators in myotubes – cell-based, C2C12 myotubes, firefly/Renilla luciferase, luminescence, FRG1 inhibition for FSHD, primary screen (AID 1084). The settings on record: FRG1 promoter luciferase, higher = more signal, called active from +8 up or from −8 down.
Assay [9] in a line: small molecules captured by biotinylated probe aFST – biochemical, small-molecule microarray, fluorescence 635/667, stem cell growth factor project, primary screen (AID 1086).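 Further: score merges 667 nm fluorescence with signal-to-noise of each printed compound spot.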 The settings on record: higher = more signal.
A short description of assay [10]: binders of probe aHhip on microarray, primary screen, stem cell growth factor project, biochemical, small-molecule microarray, fluorescence 635/667 (AID 1087).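 Further: score merges spot fluorescence at 667nm with spot signal to noise ratio.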 The settings on record: higher = more signal.

Calls of active or inactive are those of the source.

Sequence of Pro-neuregulin-1, membrane-bound isoform (Homo sapiens) (Q02297 whole entry, looked up, the tested form may be a part, canonical isoform): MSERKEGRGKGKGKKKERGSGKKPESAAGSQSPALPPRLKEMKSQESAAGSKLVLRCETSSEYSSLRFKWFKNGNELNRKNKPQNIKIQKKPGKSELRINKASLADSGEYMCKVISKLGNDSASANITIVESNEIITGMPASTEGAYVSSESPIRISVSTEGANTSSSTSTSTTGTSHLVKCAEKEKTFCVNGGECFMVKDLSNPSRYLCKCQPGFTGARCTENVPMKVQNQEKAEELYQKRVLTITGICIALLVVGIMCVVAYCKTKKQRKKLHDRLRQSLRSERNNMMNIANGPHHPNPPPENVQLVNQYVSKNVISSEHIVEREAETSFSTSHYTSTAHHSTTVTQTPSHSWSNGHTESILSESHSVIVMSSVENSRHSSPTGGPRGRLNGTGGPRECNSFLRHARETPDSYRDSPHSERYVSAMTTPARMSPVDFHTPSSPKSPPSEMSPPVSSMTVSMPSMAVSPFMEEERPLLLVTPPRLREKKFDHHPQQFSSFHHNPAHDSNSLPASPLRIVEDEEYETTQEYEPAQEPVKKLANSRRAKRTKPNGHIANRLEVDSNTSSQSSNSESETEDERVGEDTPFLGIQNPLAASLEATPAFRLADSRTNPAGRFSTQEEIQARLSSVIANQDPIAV
Sequence of Neurogenic locus notch homolog protein 2 (Homo sapiens) (Q04721 whole entry, looked up, canonical isoform): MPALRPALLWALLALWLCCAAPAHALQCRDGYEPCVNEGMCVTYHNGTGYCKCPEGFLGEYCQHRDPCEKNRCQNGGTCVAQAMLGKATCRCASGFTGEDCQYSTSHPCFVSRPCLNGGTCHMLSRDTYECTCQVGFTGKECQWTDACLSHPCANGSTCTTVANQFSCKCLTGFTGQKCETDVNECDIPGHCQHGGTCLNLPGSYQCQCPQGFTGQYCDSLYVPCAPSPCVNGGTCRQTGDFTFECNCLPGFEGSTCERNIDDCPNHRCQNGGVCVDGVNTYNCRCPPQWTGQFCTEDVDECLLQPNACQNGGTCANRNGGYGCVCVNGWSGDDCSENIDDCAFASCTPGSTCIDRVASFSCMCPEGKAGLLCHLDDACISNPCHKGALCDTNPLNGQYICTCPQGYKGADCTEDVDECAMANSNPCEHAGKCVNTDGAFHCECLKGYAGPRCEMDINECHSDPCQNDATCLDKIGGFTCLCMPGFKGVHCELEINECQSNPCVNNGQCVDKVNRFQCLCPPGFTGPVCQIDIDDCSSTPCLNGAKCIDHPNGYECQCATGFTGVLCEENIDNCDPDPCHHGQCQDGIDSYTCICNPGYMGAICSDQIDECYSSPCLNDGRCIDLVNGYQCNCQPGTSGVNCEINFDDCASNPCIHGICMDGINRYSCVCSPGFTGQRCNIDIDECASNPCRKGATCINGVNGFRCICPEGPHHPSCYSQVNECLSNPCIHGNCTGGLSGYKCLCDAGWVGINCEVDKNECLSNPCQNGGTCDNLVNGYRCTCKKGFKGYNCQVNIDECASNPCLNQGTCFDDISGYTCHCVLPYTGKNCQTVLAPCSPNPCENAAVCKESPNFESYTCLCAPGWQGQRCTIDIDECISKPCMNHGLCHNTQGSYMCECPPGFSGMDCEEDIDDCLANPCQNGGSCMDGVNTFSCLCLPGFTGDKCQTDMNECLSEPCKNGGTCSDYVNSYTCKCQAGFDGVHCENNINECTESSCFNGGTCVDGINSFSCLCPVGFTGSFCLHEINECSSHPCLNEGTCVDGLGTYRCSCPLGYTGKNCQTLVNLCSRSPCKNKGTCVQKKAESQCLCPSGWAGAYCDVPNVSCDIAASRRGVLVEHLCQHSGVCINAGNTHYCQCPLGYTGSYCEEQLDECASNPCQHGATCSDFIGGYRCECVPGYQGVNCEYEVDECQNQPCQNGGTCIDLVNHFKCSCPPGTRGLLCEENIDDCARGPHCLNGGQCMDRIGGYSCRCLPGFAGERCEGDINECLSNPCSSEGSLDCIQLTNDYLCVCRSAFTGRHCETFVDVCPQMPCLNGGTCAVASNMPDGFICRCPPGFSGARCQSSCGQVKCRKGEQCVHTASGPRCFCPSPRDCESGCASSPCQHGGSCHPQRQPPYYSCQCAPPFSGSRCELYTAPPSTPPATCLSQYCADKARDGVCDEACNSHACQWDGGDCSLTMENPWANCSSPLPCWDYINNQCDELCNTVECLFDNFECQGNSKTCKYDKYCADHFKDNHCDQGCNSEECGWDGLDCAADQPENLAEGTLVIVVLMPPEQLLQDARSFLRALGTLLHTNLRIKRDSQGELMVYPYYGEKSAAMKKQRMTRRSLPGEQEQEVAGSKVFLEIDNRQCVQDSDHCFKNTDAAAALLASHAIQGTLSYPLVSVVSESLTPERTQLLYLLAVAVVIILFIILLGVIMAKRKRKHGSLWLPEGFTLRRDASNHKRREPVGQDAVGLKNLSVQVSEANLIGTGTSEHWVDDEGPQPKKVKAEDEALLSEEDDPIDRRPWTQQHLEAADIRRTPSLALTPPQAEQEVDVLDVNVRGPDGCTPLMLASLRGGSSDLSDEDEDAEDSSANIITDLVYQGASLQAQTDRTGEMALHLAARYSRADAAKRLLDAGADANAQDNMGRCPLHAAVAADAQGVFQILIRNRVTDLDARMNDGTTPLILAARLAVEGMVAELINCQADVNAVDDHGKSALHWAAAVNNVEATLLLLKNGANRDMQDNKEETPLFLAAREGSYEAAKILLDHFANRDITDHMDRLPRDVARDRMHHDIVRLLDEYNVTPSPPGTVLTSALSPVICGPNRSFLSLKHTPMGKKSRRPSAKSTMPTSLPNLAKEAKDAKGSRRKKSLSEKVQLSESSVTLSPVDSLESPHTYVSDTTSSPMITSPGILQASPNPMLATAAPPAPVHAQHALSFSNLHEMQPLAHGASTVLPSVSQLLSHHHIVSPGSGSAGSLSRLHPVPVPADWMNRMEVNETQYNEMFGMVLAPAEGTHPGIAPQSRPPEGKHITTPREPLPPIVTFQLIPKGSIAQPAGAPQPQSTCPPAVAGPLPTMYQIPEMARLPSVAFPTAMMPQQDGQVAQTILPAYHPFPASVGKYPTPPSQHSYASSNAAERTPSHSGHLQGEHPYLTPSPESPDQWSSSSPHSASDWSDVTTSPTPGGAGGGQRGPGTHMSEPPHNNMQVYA

Take `CCCCC(=C=CC[C@@H](O)c1ccccc1OCCO)C[C@@H](O)c1ccccn1`: the composite z-score in assay [1] was 0.0106; in assay [2], 0.362; in [3] it was -0.102; in assay [4], 0.23; in assay [5], 0.418; in assay [6] it was 0.69. Besides, the results for the composite z-score in assay [7], in [9] and in [10] were 0.327, -0.0288 and -0.0645, respectively. In addition, the z-score in assay [8] was -1.14 (inactive).
`CC(C)N1C(=O)[C@@]2(Cc3ccccc31)c1ccccc1C(=O)N(Cc1ccccc1C(F)(F)F)[C@H]2c1ccc(CO)cc1`: the composite z-score was -0.303 in assay [1]; 0.0613 in [2]; -0.0775 in assay [3]; 0.108 in [4]; 0.339 in [5]; 0.39 in assay [6]. For the same compound, the composite z-score in assay [7] was 1.46; in assay [9], 0.086; in [10], -0.116. Further, the z-score in assay [8] was -0.641 (inactive).
On to `[N-]=[N+]=NCc1ccccc1[C@H]1OC(c2ccc(OCCCO)cc2)=N[C@@]1(CCS(=O)(=O)c1ccccc1)C(=O)O`, for which the composite z-score was 0.0191 in assay [1]; 0.401 in assay [2]; -0.0087 in assay [3]; 0.135 in assay [4]; 1.21 in assay [5]; 1.01 in assay [6]. Besides, the values for the composite z-score in assay [7], in assay [9] and in [10] were 0.19, 0.785 and 0.0881, respectively. Moreover, the z-score in [8] is 6.44 (inactive).
Consider `COC(=O)C(CC#Cc1ccc2c(c1)[C@]1(C(=O)N2)[C@H](C(=O)N2CCN(c3ncccn3)CC2)[C@H]2C(=O)O[C@H](c3ccccc3)[C@H](c3ccccc3)N2[C@@H]1c1ccc(O)cc1)C(=O)OC`, for which the composite z-score in assay [1] was determined as 2.65; in assay [2], 0.987; in assay [3], 0.374; in [4], 1.01; in assay [5] it was 1.53; in assay [6], 1.44. The composite z-score turned out to be 1.31 in assay [7], 2.24 in assay [9] and 0.102 in assay [10]. Moreover, the z-score in assay [8] was 1.41 (inactive).
Regarding `C=CC[C@]1(C(=O)NCC(O)CO)N=C(c2ccc(OCCCO)cc2)O[C@H]1c1ccccc1CN=[N+]=[N-]` (stereo not given in full), the composite z-score is 1 in assay [1]; 1.23 in [2]; -0.0316 in [3]; 0.36 in [4]; -0.757 in [5]; 0.323 in assay [6]. In addition, the composite z-score in [7] came out at 1.23; in assay [9] it was 0.267; in [10], 0.189. Also, the z-score in assay [8] was -0.27 (inactive).
As to `COc1cc2c(cc1OC)CN(C(=O)[C@@H]1[C@H]3C(=O)O[C@H](c4ccccc4)[C@H](c4ccccc4)N3[C@H](c3ccc(O)cc3)[C@@]13C(=O)Nc1ccc(C#CC4=CCCCC4)cc13)CC2`, the composite z-score in [1] is 0.105; in [2], 0.576; in assay [3], -0.0899; in assay [4], 0.864; in assay [5] it was 1.48; in [6], 0.347. For the same compound, the values for the composite z-score in assay [7], in [9] and in assay [10] were 1.13, 0.588 and 0.0479, respectively. The z-score in [8] is 0.561 (inactive).
For `COC(=O)[C@@]1(Cc2ccc(F)cc2)[C@@H]2C(=CC(=O)[C@H]2CC(=O)C(=O)N2CCCC2)CN1C(=O)c1ccccc1`, the composite z-score in [1] worked out at 1; in [2] it was 1.61; in assay [3] it was 0.575; in assay [4], 0.866; in assay [5] it was 1.58; in [6], 1.81. For the same compound, the figures for the composite z-score in assay [7], in [9] and in [10] were 1.33, 2.02 and 0.655, respectively. Further, in [8], the z-score is 1.48 (inactive).
`COc1ccc(C#Cc2ccc3c(c2)[C@]2(C(=O)N3)[C@H](c3ccccc3OCCO)N3[C@H](c4ccccc4)[C@H](c4ccccc4)OC(=O)[C@H]3[C@@H]2C(=O)NC[C@H](O)c2ccccc2)cc1`: the composite z-score was -0.38 in assay [1]; 0.203 in assay [2]; -0.0628 in [3]; 0.146 in assay [4]; 1 in [5]; 0.698 in assay [6]. The composite z-score in assay [7] turned out to be 1.27; in assay [9], 0.469; in [10], 0.21. Moreover, the z-score in assay [8] is 0.621 (inactive).
`COc1ccc([Si](C)(C)[C@H]2[C@H](CCO)O[C@@]3(C(=O)N(Cc4ccccc4)c4ccc(NC(=O)[C@H](C)O)cc43)[C@@H]2C)cc1`: the composite z-score was -0.0382 in [1]; 0.394 in assay [2]; -0.0653 in [3]; 1.12 in assay [4]; 0.855 in assay [5]; 0.638 in [6]. Moreover, the results for the composite z-score in [7], in assay [9] and in assay [10] were 1.18, 0.239 and 0.126, respectively. The z-score in assay [8] is -3.18 (inactive).
Turning to `C=C[C@@H](CO)NS(=O)(=O)c1ccc(Br)cc1`, the composite z-score in assay [1] is 0.265; in assay [2], -0.066; in assay [3], -0.22; in assay [4], -0.426; in assay [5] it was -1.14; in assay [6], -0.361. Further, the composite z-score was -0.14 in assay [7], -0.257 in assay [9] and -0.156 in assay [10]. In addition, the z-score in assay [8] is -1.84 (inactive).
As to `C=C(CCCC)C(=O)CC[C@@H](OC(C)=O)c1ccc(OCCO)cc1`, the composite z-score in [1] was 0.0324; in assay [2], 1.11; in [3] it was -0.0909; in assay [4], 1.01; in [5] it was -0.626; in [6] it was 0.409. In addition, the composite z-score in assay [7] was 1.02; in assay [9], 0.0685; in assay [10], -0.134. In addition, the z-score in [8] was -0.0798 (inactive).
As for `COC(=O)C(CC#Cc1ccc2c(c1)[C@]1(C(=O)N2)[C@H](c2ccc(OCCO)cc2)N2[C@H](c3ccccc3)[C@H](c3ccccc3)OC(=O)[C@H]2[C@@H]1C(N)=O)C(=O)OC`, the composite z-score in assay [1] was 0.0757; in [2] it was 0.268; in assay [3] it was 0.187; in assay [4], 0.489; in assay [5] it was 0.0619; in [6] it was 1.26. Also, the composite z-score is 1.17 in assay [7], -0.0778 in assay [9] and 0.0826 in assay [10]. For the same compound, the z-score in assay [8] was 2.1 (inactive).
In the case of `O=C1NC(=O)C2C1C=CC(C(O)C(O)CO)N2Nc1ccccn1` (stereo not given), the composite z-score in assay [1] is -0.304; in [2], -0.0729; in [3] it was -0.154; in assay [4], 0.383; in assay [5] it was 0.864; in [6] it was 0.548. In addition, the composite z-score in assay [7] is 0.515; in assay [9], 0.0126; in [10], -0.191. Further, the z-score in [8] was -0.708 (inactive).
With `COC(=O)C(CC#Cc1ccc2c(c1)[C@]1(C(=O)N2)[C@H](C(N)=O)[C@H]2C(=O)O[C@H](c3ccccc3)[C@H](c3ccccc3)N2[C@@H]1c1ccccc1OCCO)C(=O)OC`, the composite z-score in assay [1] was 0.29; in assay [2], 1.81; in assay [3], -0.0122; in assay [4], 0.765; in assay [5] it was -0.21; in [6], 1.67. The composite z-score was 1.4 in assay [7], -0.275 in assay [9] and -0.0994 in [10]. Besides, the z-score in [8] is 1.69 (inactive).
Regarding `C=CCC(OC(C)=O)[C@@H]1[C@@H](N(Cc2ccc(-c3ccccc3)cc2)C(=O)Cc2ccc(OC)cc2)c2cc(OCCCO)ccc2N1C(=O)Cc1ccc(OC)cc1` (stereo not given in full), the composite z-score in assay [1] is 0.169; in [2] it was 0.414; in [3], -0.0363; in assay [4] it was 0.479; in assay [5], -0.076; in [6], 0.851. The composite z-score in assay [7] came out at 0.0142; in assay [9], 0.195; in assay [10], 0.411. Also, the z-score in assay [8] was -1.5 (inactive).
Take `C=CC[C@H](O)c1ccc(O)c(F)c1`: the composite z-score in assay [1] is 0.226; in assay [2], -1.35; in [3], -0.076; in assay [4] it was -0.819; in [5], -1.73; in assay [6], -0.676. Further, the composite z-score in [7] is -0.502; in assay [9], -1.39; in assay [10], 0.414. Besides, in assay [8], the z-score is 1.17 (inactive).
